Screening results deposited in PubChem BioAssay by several laboratories.
Most compounds without a hit are left out; they make up all but 2.8% or so of the library.
SENP8 block-1: SENP8 (human) protease inhibition. Q96LD8. recombinant SENP8, Nedd8 substrate fluorescence. inhibition, % at 20 µM. 0.64% of 360,000 active. AID 602440; in the data active means inhibition mostly above about 40%, no sharp cut-off; inactive means mostly below about 27%
Target sequence (Q96LD8 whole entry, looked up): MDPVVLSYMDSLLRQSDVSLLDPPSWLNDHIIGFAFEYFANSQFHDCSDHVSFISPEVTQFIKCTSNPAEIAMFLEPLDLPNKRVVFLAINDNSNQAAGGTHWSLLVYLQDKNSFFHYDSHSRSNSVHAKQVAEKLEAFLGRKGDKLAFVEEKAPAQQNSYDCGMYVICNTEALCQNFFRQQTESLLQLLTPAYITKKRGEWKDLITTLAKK
SENP6 block: SENP6 protease inhibition. 1.8% of 330,000 active. Q9GZR1. Recombinant SENP6 catalytic domain, aminoluciferin luminescence. inhibition, % at 10 µM;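 active means inhibition above about 50% at the single tested dose, limit read from the data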;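 further: plate controls were DMSO wells with enzyme for no effect and DMSO wells lacking enzyme for full effect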
HSP90 inh: blocks HSP90-mediated luciferase refolding in reticulocyte lysate; Rabbit reticulocyte lysate, luciferase refolding luminescence, 3 h; AID 1789; 0.91% of 290,000 active; inhibition, % at 5.6 µM;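 active means inhibition above the screen-wide mean plus 3 SD, computed separately per campaign, cut at about 16% in these data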;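 further: 0% = DMSO wells and 100% = 60 µM geldanamycin wells; inhibitors lower the luminescence because luciferase stays unfolded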
SENP8 block-2: SENP8 protease inhibition; AID 2540; inhibition, % at 10 µM; 1.2% of 330,000 active; purified SENP8, Z-RLRGG-aminoluciferin cleavage, luminescence; Q96LD8; in the data active means inhibition above about 50%
SENP7 inh: inhibitors of human SENP7 protease | Q9BQF6 | recombinant SENP7, Z-RLRGG-aminoluciferin luminescence, 40 min | inhibition, % at 5 µM | 1.5% of 330,000 active;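 active means inhibition above about 50% at the single test dose, limit read from the data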;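 further: plate controls were DMSO with enzyme for no effect and no enzyme buffer wells for full effect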
Target sequence (Q9BQF6 706-1050 limits assumed): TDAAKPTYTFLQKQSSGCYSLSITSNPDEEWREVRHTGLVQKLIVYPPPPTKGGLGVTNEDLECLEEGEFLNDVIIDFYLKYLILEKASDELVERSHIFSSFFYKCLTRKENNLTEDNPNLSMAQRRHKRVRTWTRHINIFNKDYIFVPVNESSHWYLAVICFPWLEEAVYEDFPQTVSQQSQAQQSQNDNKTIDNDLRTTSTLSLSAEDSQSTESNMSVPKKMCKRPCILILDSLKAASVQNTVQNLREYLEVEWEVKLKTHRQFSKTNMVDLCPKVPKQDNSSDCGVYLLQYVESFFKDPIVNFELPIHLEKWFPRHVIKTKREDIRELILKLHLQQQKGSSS
HSP90 inh confirm: confirmation of HSP90 inhibitors | inhibition, % at 5.9 µM | shares compounds with HSP90 inh | 64% of 2,300 active | AID 1846 | rabbit reticulocyte lysate, luciferase refolding luminescence, 3 h; in the data active means inhibition above about 18%;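 further: 0% = vehicle wells and 100% = reference inhibitor wells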
luciferase ctr: blocks native firefly luciferase in HSP90 counter-screen; shares compounds with HSP90 inh; purified native firefly luciferase, luminescence; inhibition, % at 5.9 µM; 48% of 2,300 active;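 active means inhibition above the mean inhibition of all tested sample wells plus 3 SD, cut at about 10% in these data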;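 further: 0% = DMSO with luciferase and 100% = wells lacking luciferase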
SENP8 confirm: human SENP8 inhibition, confirmed; shares compounds with SENP7 inh; Recombinant SENP8, Z-RLRGG-aminoluciferin luminescence, 60 min; 40% of 6,200 active; inhibition, % at 12.5 µM;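 active means mean inhibition across replicates above about 50%, limit read from the data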
SENP6 conf: confirmation of human SENP6 protease inhibitors; 58% of 6,200 active; inhibition, % at 12.5 µM; recombinant SENP6, Z-RLRGG-aminoluciferin luminescence; shares compounds with SENP7 inh
SENP7 confirm: human SENP7 inhibition, confirmed | AID 488917 | inhibition, % at 12.5 µM | shares compounds with SENP7 inh | 69% of 6,200 active | recombinant SENP7, Z-RLRGG-aminoluciferin luminescence, 40 min
Casp3 SENP sel: caspase-3 inhibition (SENP selectivity assay) | purified caspase-3, Z-DEVD-aminoluciferin luminescence, 60 min | 60% of 6,200 active | inhibition, % at 12.5 µM | shares compounds with SENP7 inh;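 active means mean inhibition above about 50%, limit read from the data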;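 further: plate controls were enzyme with DMSO for no effect and wells without caspase-3 for full effect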
Luc interf: luminescence interference (SENP counter-screen). Pre-incubated SENP8/Z-RLRGG-aminoluciferin, luciferase luminescence interference. shares compounds with SENP7 inh. AID 488919. 39% of 6,200 active. inhibition, % at 12.5 µM;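 active means mean inhibition above about 50% when retested at one dose, limit read from the data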;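 further: plate controls were DMSO wells with completed reaction for no effect and substrate without enzyme for full effect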
Active calls of the source: *; · = not tested or not shown.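 How the source made its calls, unless noted: active means mean inhibition above about 50% in the one-dose retest (limit read from the data); inactive means the rest.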

SMILES	SENP8 block-1	SENP6 block	HSP90 inh	SENP8 block-2	SENP7 inh	HSP90 inh confirm	luciferase ctr	SENP8 confirm	SENP6 conf	SENP7 confirm	Casp3 SENP sel	Luc interf
CN(C)c1ccc(/C=C/c2nc3ccccc3c(=O)[nH]2)cc1	-233.7	-11.8	58.8*	93.0*	95.2*	75.8*	72.8*	46.9	89.7*	102.8*	95.8*	38.5
COC(=O)CCC(NC(=O)c1cc(-c2ccc3c(c2)OCCO3)oc1C)C(=O)OC (stereo unspecified)	-14.2	-10.2	5.2	0.2	2.6	·	·	·	·	·	·	·
Fc1ccc(-n2nnc(-c3cnc4ccccc4c3)n2)cc1	12.3	93.2*	18.6*	79.6*	96.2*	80.7*	77.3*	64.7*	67.0*	26.1	60.9*	32.7
CN(C)c1ccc(/C=c2\sc3n(c2=O)CCCN=3)cc1	-14.2	87.0*	18.2*	73.7*	67.9*	65.3*	51.7*	86.6*	83.7*	95.3*	84.9*	75.7*
O=C(c1cn(-c2ccccc2)nc1-c1ccc(F)cc1)N1CCOCC1	9.3	-27.7	3.3	11.0	-0.1	·	·	·	·	·	·	·
Nc1c(C(=O)Nc2ccccc2)nnn1-c1ccc2c(c1)OCCO2	20.2	84.6*	23.6*	76.3*	82.3*	44.6*	31.0*	85.2*	84.3*	97.1*	81.6*	69.5*
CC1(C)Cc2c(sc3nc(-c4cccs4)n(N)c(=O)c23)CO1	-292.6	-1.0	0.4	1.7	-5.3	·	·	·	·	·	·	·
O=C(O)c1cccc(NC(=S)N/N=C/c2ccccn2)c1	-6.7	47.9	35.0*	61.7*	77.4*	60.8*	48.6*	77.0*	75.6*	94.8*	36.6	74.7*
Oc1ccc(Br)cc1CNc1cccc2cccnc12	-8.4	78.4*	25.4*	79.9*	70.5*	1.8	0.5	9.4	29.2	6.6	1.5	1.3
Cc1ccnc(N2C(=O)c3ccccc3C2Nc2cccc(C)c2C)c1 (stereo unspecified)	4.9	-5.8	-7.4	3.1	-4.6	·	·	·	·	·	·	·
O=C(CCn1cncn1)N1CCN(S(=O)(=O)c2ccc(Cl)cc2)CC1	13.7	3.9	-1.8	-15.4	-8.8	·	·	·	·	·	·	·
O=C(CN1CCN(CC(=O)c2ccc(F)cc2)CC1)Nc1ccccc1Cl	-4.3	-9.1	-1.1	6.9	-2.0	·	·	·	·	·	·	·
COc1ccc2cc3cc(C(=O)N4CCCCCC4)oc3nc2c1	-376.1	76.6*	17.1*	78.9*	86.9*	40.4*	22.1*	18.9	81.9*	96.6*	69.2*	-1.4
COc1cc(/C=C2\SC(=S)N(N3CCOCC3)C2=O)ccc1O	31.4	-6.8	2.3	3.0	2.8	·	·	·	·	·	·	·
Cc1ccc2oc(C(=O)N3CCC(N4CCSCC4)CC3)c(C)c2c1	8.7	-11.0	-7.0	2.1	0.1	·	·	·	·	·	·	·
O=C(Nc1nc(-c2ccc3c(c2)OCCO3)cs1)c1ccco1	-50.9	86.1*	18.1*	83.1*	88.6*	20.4*	9.9*	86.2*	86.0*	97.3*	74.9*	90.3*
CCCCn1nc2cc(C(=O)N(CC)c3ccc(OC)cc3)ccc2c1OCC	-498.1	-4.9	-4.0	3.2	-6.6	·	·	·	·	·	·	·
CC1=NN(c2ccccc2)C(=O)/C1=C\C=C\c1ccccc1	31.7	-2.4	1.0	2.9	1.9	·	·	·	·	·	·	·
Cc1cccc(/C(N)=N/OC(=O)c2ccc(Cl)cc2Cl)c1	14.6	94.2*	21.4*	97.3*	98.3*	37.4*	49.7*	99.1*	100.3*	103.1*	98.9*	95.5*
CC(C)(C)NC(=O)C1c2ccccc2OCC(=O)N1C1CC1 (stereo unspecified)	9.5	·	·	·	·	·	·	·	·	·	·	·
O=S(=O)(c1ccc(Cl)cc1)N1CCN(C(=S)Nc2ccc(F)c(Cl)c2)CC1	8.7	6.5	0.1	3.7	2.3	·	·	·	·	·	·	·
O=C(CNCC1CCCO1)NCc1ccco1 (stereo unspecified)	-9.4	-8.5	-0.4	-4.7	-0.5	·	·	·	·	·	·	·
COc1ccccc1CNCc1cc(OC)c(OC)c(OC)c1	11.8	-5.7	6.5	-4.2	-5.9	·	·	·	·	·	·	·
Cc1cc(C)nc(NS(=O)(=O)c2ccc(NC(=S)NC(=O)c3cccnc3)cc2)n1	6.7	-18.0	1.1	-8.2	-6.7	·	·	·	·	·	·	·
O=C1/C(=C/Nc2ccc3c(c2)OCO3)CCc2ccccc21	-429.2	97.0*	38.4*	97.9*	98.2*	86.1*	72.0*	-23.9	100.7*	103.8*	98.2*	85.1*
SMILES	SENP8 block-1	SENP6 block	HSP90 inh	SENP8 block-2	SENP7 inh	HSP90 inh confirm	luciferase ctr	SENP8 confirm	SENP6 conf	SENP7 confirm	Casp3 SENP sel	Luc interf
Cc1ccc(/C(N)=N/OC(=O)c2ccc(C)cc2Cl)cc1	10.3	80.5*	27.7*	70.3*	85.1*	60.2*	56.1*	62.7*	63.2*	88.6*	56.9*	24.6
COc1ccc(C2=Nc3nc(-c4ccccc4)cn3C(c3ccc(OC)cc3)C2)cc1 (stereo unspecified)	-395.3	·	5.8	·	·	·	·	·	·	·	·	·
COC(=O)c1ccc(/C=N/Nc2nc3ccccc3[nH]2)cc1	-107.4	-3.2	-5.6	-19.5	-9.4	·	·	·	·	·	·	·
COc1cc(C(=O)NC2CCCCCCC2)cc(OC)c1OC	1.9	-3.9	·	-3.6	0.2	·	·	·	·	·	·	·
COc1ccccc1-c1nc(-c2ccccn2)no1	-16.1	95.8*	46.7*	93.2*	98.6*	78.0*	65.1*	12.3	99.1*	102.5*	98.7*	97.1*
CCOc1cccc(/C=N/NC(=S)Nc2ccccc2[N+](=O)[O-])c1O	23.2	31.2	74.8*	47.1	78.9*	71.3*	34.3*	27.8	55.2*	37.1	26.3	7.4
COc1ccc(/C=N/Nc2ccc(C(=O)O)cc2)cc1OC	-269.2	95.4*	34.6*	81.8*	85.8*	44.0*	28.6*	89.0*	88.0*	99.1*	90.5*	83.0*
Cc1oc(-c2cc(Cl)cc(Cl)c2)cc1C(=O)NCCc1ccccc1	2.2	-26.6	-4.7	-6.4	-1.4	·	·	·	·	·	·	·
O=C(Oc1ccc2ccccc2c1Br)N1CCCCCC1	16.0	90.5*	21.7*	78.5*	82.1*	42.9*	26.2*	86.7*	90.6*	95.9*	72.1*	39.0
Cc1ccc(C)c(C2C(=O)c3ccccc3C2=O)c1	10.2	-17.5	-1.2	-12.4	-4.1	·	·	·	·	·	·	·
O=C(/C=C/Nc1ccc(Br)cc1F)c1ccccc1	-26.9	93.9*	23.3*	93.6*	99.6*	83.8*	77.8*	-26.9	15.2	36.1	65.1*	9.0
